# SNCA viab count = reduces viability of HEK-293 SNCA reporter cells. HEK-293-SNCA-luc viability, GF-AFC fluorescence, 24 h. Potency, µM (top dose mostly 57.1 µM), inactives show top-dose activity change, negative = cytotoxicity, actives largely listed as cytotoxic. hit rate 0.12% among 150,000. AID 1671193;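 further: potency means the concentration at half of the fitted maximal effect; 0% = DMSO-treated cells and -100% = medium-only wells without cells; nearly all actives have a fitted effect of over 30% in size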
#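 HEK-293-SNCA-luc cells (1500/well) plated 24 h, then exposed 24 h to a dilution series; GF-AFC added 30 min at 37C, fluorescence 405/540 nm; normalised to medium-only and DMSO wells, Hill fit.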
# FLuc inh = blocks purified firefly luciferase enzyme activity. P08659. purified P. pyralis luciferase, luminescence, biochemical. Potency, µM (doses to about 115 µM), actives largely listed as inhibitors. hit rate 2.5% among 76,000; further: potency means the concentration at half of the fitted maximal effect; nearly all actives have a fitted effect of over 65% in size
#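 Inhibitors were tested against purified firefly luciferase in a biochemical, low-substrate format (both substrates at 10uM) and luminescence measured with a CCD imager.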
# IP6K1 inhibitor = IP6K1 kinase inhibition | Q92551 | activity change, % (series mostly up to about 58 µM) | AID 1645851 | hit rate 0.81% among 140,000 | IP6K1 kinase, ADP-Glo luminescence, 2 h; active compounds read low; in the data active means activity change below about -25%
#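 ADP-Glo luminescence measures ADP made by human IP6K1 during a 2 h RT reaction with ATP/IP6 (mix at 1.3 mM/130 uM); top library doses 57.5 and 19.1 uM final.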
# SNCA expr inhib = reduces expression of the alpha-synuclein gene. Potency, µM (series often up to 57.2 µM), without a hit: top-dose activity change, negative = inhibition, actives largely listed as inhibitors. hit rate 0.17% among 140,000. AID 1671194. HEK-293 SNCA-luciferase knock-in, luminescence, 24 h;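 further: potency means the concentration at half of the fitted maximal effect; plate controls were DMSO cells for no effect and cell-free wells for full effect; nearly all actives have a fitted effect of over 45% in size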
# HEK cytotox = kills HEK 293 cells; HEK 293 viability, ATP luminescence (CellTiter-Glo), 48-72 h; Potency, µM (series often up to 115 µM), inactives show at the top dose activity change, negative = cytotoxicity, actives largely listed as inhibitors; hit rate 6.6% among 94,000; AID 1345083; further: potency means the concentration at half of the fitted maximal effect; nearly all actives have a fitted effect of over 60% in size
#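 Cytotoxicity was scored by loss of ATP-coupled luminescence (CellTiter-Glo) in HEK 293 cells. Compound treatment ran 48 or 72 hr at 37 degree Celsius, 5% CO2, 95% humidity.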
# NIH3T3 tox = cytotoxic compounds in NIH 3T3 cells; NIH 3T3 viability, CellTiter-Glo ATP luminescence, 48-72 h; Potency, µM (titrated, usually from 96.7 µM), inactives show at the highest dose activity change, negative = cytotoxicity, usual class: inhibitors; hit rate 4.3% among 94,000; further: potency means the concentration at half of the fitted maximal effect; nearly all actives have a fitted effect of over 55% in size
#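 Cytotoxicity is measured as loss of cellular ATP: NIH 3T3 cells (400/well) are exposed to compound for 48 or 72 hr at 37 °C, then CellTiter-Glo luminescence is imaged after 10 min at room temperature.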
# Active calls of the source: *; i = inactive; ? = inconclusive; nt = no result shown; [ ] = dose if it differs, or a comment. This is a sample that favours compounds with a hit; in the whole collection about 7.3% have one here. Unless noted, the call rests on the fitted dose curve; in most records, active means well fitted curve in the direction sought with a large enough effect; inconclusive means small, poorly fitted or top-dose-only effect, or another doubt; inactive means no such curve, though single readings can be large; an effect the other way counts as inactive or inconclusive. Unless noted, on the % scale 0 is the no-effect control and ±100 the full control effect.
SMILES,SNCA viab count,FLuc inh,IP6K1 inhibitor,SNCA expr inhib,HEK cytotox,NIH3T3 tox
O[C@@H]1C[C@@H](c2nc(-c3ccc4c(c3)OCO4)no2)N(C2CCOCC2)C1,-5%[87.6 µM],i,-1,11%[87.6 µM],-13%[172 µM],-11%[174 µM]
Cc1ccccc1-c1nc(N2CCOCC2)cc2c1CN(Cc1ccccc1)C2=O,-27%[87.6 µM],i,10,?,50µM*,25µM*
CC(=O)N1CC[C@H](c2nc3ccc(C(F)(F)F)cc3[nH]2)C1,2%[87.6 µM],i,-4,0%[87.6 µM],-9%[172 µM],?
CSc1cccc(NC(=O)C2CCN(C(=O)c3ncn4c3COC(c3ccc(F)cc3)C4)CC2)c1 (centres undefined),-21%,?,0,44%,-29%,-9%
O=C(NCc1ccc(F)cc1F)C1CCN(C(=O)c2ncn3c2COC(c2ccccc2)C3)CC1 (centres undefined),-8%,35µM*,10,4%,-2%,i
c1ccc(Nc2cc3c(cn2)NCCN(Cc2cccs2)C3)cc1,1%[87.6 µM],i,-13,33%[87.6 µM],?,?
O=C(NCCOc1ccccc1)c1cnc2n1CCN(Cc1c[nH]c3ccccc13)CC2,-11%[87.6 µM],i,-8,-17%[87.6 µM],100µM*,?
Cc1cc(Cn2cc3c4c(cccc42)[C@H](CC(C)C)N[C@H](C(=O)NCc2ccc(C)o2)C3)no1,-4%,i,1,-6%,32µM*,?
CN(Cc1ccc(N2CCCCC2)cc1)C(=O)CCC[C@H]1NC[C@@H]2C[C@H]1CN(Cc1ccccc1)C2,22µM*,i,-2,?,?,18µM*
COc1ccc(CC(=O)N[C@H]2C[C@@H](c3nc(-c4ccc5ccccc5c4)no3)N(C)C2)cc1,-3%,40µM*,-14,59%,-13%,-5%
COC1CCC(C(=O)N2CCc3c(n(CCOc4ccccc4)n(-c4ccccc4)c3=O)C2)CC1 (centres undefined),2%,i,18,7%,-7%,20µM*
Cn1ncc2c(C(=O)NCc3cccs3)cc(-c3ccc(Cl)cc3)nc21,-5%,nt,18,-17%,?,?
O=C(O)c1ccc(CN2C[C@H](O)C[C@H]2c2nc(-c3cccc([N+](=O)[O-])c3)no2)cc1,4%[87.6 µM],?,3,20%[87.6 µM],i,-8%[174 µM]
O=C(c1ccc2cc[nH]c2c1)N1CCCC(Cc2noc(-c3ccccc3)n2)C1 (centres undefined),?,i,6,-57%,?,20µM*
Cc1ccccc1CNC[C@H]1Cn2c(-c3ccccc3)cnc2CO1,6%[87.6 µM],i,9,-12%[87.6 µM],112µM*,?
NC(=O)N1CCCC(C(=O)NCCc2noc(-c3ccccc3)n2)C1 (centres undefined),2%,i,0,-13%,5%,i
Cc1ccc(CN2CCC3(CC2)CC(=O)N(c2ccccc2)c2ccccc2O3)cc1,-12%,i,-3,-19%,32µM*,40µM*
Clc1ccc(-c2cnc([C@@H]3COCCN3C3CCCCC3)[nH]2)s1,?,i,5,?,79µM*,79µM*
Cc1nc(C2CC(NC(=O)c3cnc(N)nc3C(F)(F)F)C2)cc(=O)[nH]1 (centres undefined),0%,i,9,-3%,1%,0%
Cc1ccc(C(=O)N2CCN(c3cc(-c4ccccc4)[nH]n3)CC2)cc1,5%,i,-3,-13%,?,?
Fc1ccc(-c2cnc3n2C[C@H](CNCC2CCCCC2)OC3)cc1,0%[87.6 µM],i,15,2%[87.6 µM],?,?
O=C(Nc1ccc(F)cc1F)N1C[C@@H](F)[C@@H](OCc2nc3ccccc3[nH]2)C1,-15%[87.6 µM],i,-4,-4%[87.6 µM],0%[172 µM],-3%[138 µM]
CCNC(=O)Nc1ccc2c(c1)CN(Cc1cccc(OC)c1)C(=O)C(CC)O2 (centres undefined),-9%,i,-1,-19%,?,-15%
